The values below come from PubChem BioAssay (Tox21).

Molecules are shown by their SMILES. Records with an inconclusive call do not appear. Where a call stands in place of a potency, no number is given. Calls of active or inactive are those of the source. Calls follow the shape of the full dose curve.
Potency is read from the fitted curve at half-maximal effect.

Sequence of Acetylcholinesterase (Homo sapiens) (P22303 whole entry, looked up): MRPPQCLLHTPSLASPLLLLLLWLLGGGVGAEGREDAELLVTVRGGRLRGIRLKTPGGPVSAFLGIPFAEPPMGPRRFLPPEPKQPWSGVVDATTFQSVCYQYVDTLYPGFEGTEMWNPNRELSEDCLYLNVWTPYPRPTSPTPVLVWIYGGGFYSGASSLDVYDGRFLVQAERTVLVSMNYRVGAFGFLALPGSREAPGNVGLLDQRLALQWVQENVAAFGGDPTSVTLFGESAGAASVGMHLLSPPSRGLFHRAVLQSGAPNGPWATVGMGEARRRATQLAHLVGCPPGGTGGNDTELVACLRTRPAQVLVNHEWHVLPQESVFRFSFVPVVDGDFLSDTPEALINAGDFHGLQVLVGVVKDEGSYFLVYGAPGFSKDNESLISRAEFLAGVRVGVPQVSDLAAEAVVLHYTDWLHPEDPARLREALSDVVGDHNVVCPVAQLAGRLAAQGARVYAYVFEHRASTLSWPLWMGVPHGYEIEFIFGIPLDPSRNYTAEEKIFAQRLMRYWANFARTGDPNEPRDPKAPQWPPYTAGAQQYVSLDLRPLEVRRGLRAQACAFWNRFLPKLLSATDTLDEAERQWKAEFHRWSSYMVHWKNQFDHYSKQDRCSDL

The assay addresses Acetylcholinesterase (Homo sapiens) (UniProt P22303). The assay is described as follows: Acetylcholinesterase (AChE) small molecule antagonists: fluorescence cell-based qHTS assay (AID 1347398). Also: nearly all actives have a fitted effect of over 50% in size. As to conditions: SH-SY5Y cells; Potency: AChE activity; series mostly up to 115 µM. The source says: National Center for Advancing Translational Sciences [NCATS]
Division of Preclinical Innovation [DPI]
U.S. Environmental Protection Agency [EPA]
National Institutes of Environmental Health Sciences [NIEHS]
National Toxicology Program [NTP]
U.S. Food and Drug Administration [FDA]
Acetylcholinesterase (AChE) is the primary cholinesterase in the body that hydrolyzes a key neurotransmitter, acetylcholine. Inhibition of AChE activity can lead to neurotoxicity. Known inhibitors of AChE include organophosphorous pesticides (OP), chemical warfare agents, drugs, and various phytochemicals.
A homogenous cell-based assay using Amplitetrade mark Fluorimetric Acetylcholinesterase Assay Kit *Green Fluorescence* (AAT Bioquest, Sunnyvale, CA) was used to evaluate the chemicals in the Tox21 10K library that inhibit AChE activity. The assay uses Thiolite Green to quantify the thiocholine produced from the hydrolysis of acetylthiocholine by AChE from the SH-SY5Y cells. AChE can hydrolyze acetylthiocholine to create thiocholine. Thiolite Green is fluorescent when reacting with thiocholine. It has spectral properties similar to those of fluorescein. The fluorescence intensity of Thiolite Green is used to measure AChE activity. Its signal can be easily read by a fluorescence microplate reader at Ex/Em = 490/520 nm.
Tox21 Assay Protocol Summary:
For cell-based AChE assay, 2,000 SH-SY5Y cells in 4 uL/well were dispensed into black, clear-bottom 1536-well plates using a Multidrop Combi (Thermo Scientific) dispenser. The assay plates were incubated overnight at 37 C to allow cells to attach to the wells, followed by the transfer of 23 nL compound or DMSO (vehicle control) by a Pintool station (Wako Automation, CA). The plates were incubated for 30 min at 37 C and 5% CO2, followed by the addition of 4 uL of detection cocktail solution (ThioliteGreen, acetylthiocholine) into each well using Flying Reagent Dispenser (Beckman Coulter, CA) and then following 40 min incubation at room temperature. Fluorescent intensity (Ex/Em = 490/520 nm) was measured using an Envision plate reader (PerkinElmer, MA).
On to `CNC(C)Cc1ccc2c(c1)OCO2` (stereo not given), for which the Potency entry was “inactive”. To `O=C(O)C1C2CCC(O2)C1C(=O)O` (stereo not given) belongs “inactive”; to `CCCCCCCCCCBr`, “inactive”.

As to `[CH3][Hg][Cl]`, the Potency result was “inactive”. To `BrC(Br)C(Br)(Br)Br` belongs “inactive”; to `Clc1ccc(-c2ccccc2)cc1`, “inactive”; to `Clc1ccc(COC(Cn2ccnc2)c2ccc(Cl)cc2Cl)cc1` (stereo not given), “inactive”. To `CN(C)CCc1c[nH]c2ccc(O)cc12` belongs “inactive”; to `Nc1ccc([N+](=O)[O-])cc1Cl`, “inactive”. In the case of `CCCOCC(=Nc1ccc(Cl)cc1C(F)(F)F)n1ccnc1`, the Potency result is “inactive”. Next, `CCOP(=S)(OCC)OC(Cl)C(Cl)(Cl)Cl` (stereo not given): 31.7 µM (active).

`Clc1ccc(C(c2ccc(Cl)cc2)C(Cl)(Cl)Cl)cc1`: the Potency entry was “inactive”.

With `N#Cc1ccccc1Cl`, the Potency result is “inactive”. Next, `O=C(Nc1ccc2[nH]ccc2c1)c1cc2cc(F)ccc2n1Cc1cccc(F)c1`: “inactive”. To `CC1(C)C(/C=C(\Cl)C(F)(F)F)C1C(=O)OC(C#N)c1cccc(Oc2ccccc2)c1` (stereo not given) belongs “inactive”; to `COS(=O)(=O)c1ccc(C)cc1`, “inactive”; to `CN(CCCC(O)c1cccnc1)N=O` (stereo not given), “inactive”. To `Oc1ccc(I)cc1` belongs “inactive”. `C[C@@H](Oc1ccc(Cl)cc1Cl)C(=O)O`: the Potency entry was “inactive”.

For `Oc1c(Cl)c(Cl)cc(Cl)c1Cl`, the Potency entry is “inactive”.

For the compound `CC(C)C1CCC(Cc2ccc(Cl)cc2)C1(O)Cn1cncn1` (stereo not given), the Potency result is “inactive”.

With `CCCCCCCCCCCCCC[P+](CCCCCC)(CCCCCC)CCCCCC` (tested in a mixture with another compound), the Potency is 71 µM (active). Next, `COC[C@H](C)N(C(=O)CCl)c1c(C)csc1C`: “inactive”; `CC(=O)Nc1ccc2c(c1)Cc1ccccc1-2`: “inactive”. To `C=CC(=O)N(C)C` belongs “inactive”; to `CCC(C)c1cc(C(C)(C)C)cc(-n2nc3ccccc3n2)c1O` (stereo not given), “inactive”.

As for `O=C(CCl)C(Cl)Cl`, the Potency entry is “inactive”. Next, `CCc1ccccc1C`: “inactive”; `O=C(O)COc1nc(Cl)c(Cl)cc1Cl`: “inactive”. To `Clc1ccc(Oc2ccccc2)cc1` belongs “inactive”. To `Fc1cccc(Cl)c1CCl` belongs “inactive”; to `CN(C)c1ccc(N=Nc2ccccc2)cc1`, “inactive”; to `CC(=O)OC1(c2ccccc2)CCN(CCc2ccccc2)CC1`, “inactive”. For the compound `N#CCCSCCC#N`, the Potency result is “inactive”. Turning to `CCCCOP(=O)(CCCC)OCCCC`, the Potency entry is “inactive”. To `CCCCCCCCCCCCCN1CC(C)OC(C)C1` (stereo not given) belongs “inactive”; to `FC(Cl)(Cl)Cl`, “inactive”; to `CC[C@H](C)[C@H]1O[C@]2(C=C[C@@H]1C)C[C@@H]1C[C@@H](C/C=C(\C)[C@@H](O[C@H]3C[C@H](OC)[C@@H](O[C@H]4C[C@H](OC)[C@@H](O)[C@H](C)O4)[C@H](C)O3)[C@@H](C)/C=C/C=C3\CO[C@@H]4[C@H](O)C(C)=C[C@@H](C(=O)O1)[C@]34O)O2`, “inactive”.

With `O=c1ssc(Cl)c1Cl`, the Potency entry was “inactive”. Next, `CC(C)[C@H](C(=O)OC(C#N)c1cccc(Oc2ccccc2)c1)c1ccc(OC(F)F)cc1` (stereo not given in full): “inactive”.
